Screening results as filed in PubChem BioAssay.
ERb coact inh: inhibitors of ERβ-SRC1 coactivator interaction, primary screen, biochemical, TR-FRET, ERβ LBD, SRC-1 peptide | Estrogen receptor beta (Homo sapiens), Q92731 | TR-FRET ER-beta LBD / SRC1-Cy5 peptide binding; receptor agonist-loaded with 1 µM estradiol | inhibition, % at 25.6 µM | 1.3% of 86,000 active | AID 633, 2007;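 active means compounds whose percent inhibition of the receptor-coactivator binding signal exceeds about 50% in the single-dose screen, limit read from the data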;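 further: 0% = receptor plus peptide wells without compound and 100% = peptide-only wells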
Target sequence (Q92731 whole entry, looked up, the tested form may be a part): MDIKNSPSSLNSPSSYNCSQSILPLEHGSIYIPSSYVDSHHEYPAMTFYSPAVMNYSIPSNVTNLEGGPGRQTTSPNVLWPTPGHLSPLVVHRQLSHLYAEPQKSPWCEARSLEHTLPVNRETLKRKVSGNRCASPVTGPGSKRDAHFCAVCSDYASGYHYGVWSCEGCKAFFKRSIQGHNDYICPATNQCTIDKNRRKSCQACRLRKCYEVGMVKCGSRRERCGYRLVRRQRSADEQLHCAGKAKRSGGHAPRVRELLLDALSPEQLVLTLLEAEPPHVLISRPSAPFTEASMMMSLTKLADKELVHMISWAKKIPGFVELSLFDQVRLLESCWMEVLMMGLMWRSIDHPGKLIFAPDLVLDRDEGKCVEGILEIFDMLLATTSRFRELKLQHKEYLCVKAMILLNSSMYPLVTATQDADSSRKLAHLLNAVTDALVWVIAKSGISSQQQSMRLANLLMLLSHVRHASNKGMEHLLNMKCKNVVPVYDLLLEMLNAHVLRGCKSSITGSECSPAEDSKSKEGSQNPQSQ
MRP reversal: reversal of MRP1-mediated doxorubicin resistance, primary screen, H69AR cells, doxorubicin co-treatment; differential viability (reversal), % at 10 µM; 0.04% of 85,000 active; H69AR cells + 2 uM doxorubicin, CellTiter-Glo, 72 h;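 active means viability drop by adding the cancer drug above about 55%, with treated viability meeting a 40% cutoff, limit read from the data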;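 further: viability without doxorubicin minus viability with 2 µM doxorubicin for each compound; larger differential means the compound sensitizes cells more to doxorubicin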
ERa SRC1 pot: enhancers of ERα–SRC-1 coactivator binding, primary screen, biochemical, TR-FRET, ERα LBD, low estradiol; TR-FRET ERalpha-LBD/SRC-Cy5 coactivator binding, 2 h; 100 = basal binding, no effect; 1.3% of 86,000 active; coactivator binding (% of control), % at 25.6 µM; Estrogen receptor (Homo sapiens), P03372; AID 639, 2007; in the data active means activity above about 200%;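 further: binding measured in presence of low estradiol as agonist stimulus; 0% = peptide alone without receptor and 100% = receptor with peptide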
Smad3 FoxH1 inh: Smad3/FoxH1 peptide binding inhibitors, primary screen, biochemical, TR-FRET | Mothers against decapentaplegic homolog 3 (Homo sapiens), P84022 | TR-FRET Smad3/Dy647-FoxH1 peptide binding, europium anti-His | inhibition, % at 25 µM | 0.29% of 88,000 active | AID 630, 2007;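 active means compounds that reduce the energy-transfer binding signal between the protein and its labelled peptide by more than half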;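 further: 0% = Smad3 plus labelled peptide maximal FRET and 100% = peptide-only background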
ERa SRC1 inh: ERα–SRC-1 coactivator interaction inhibitors, primary screen, biochemical, TR-FRET, ERα LBD, estradiol-bound; 1.7% of 86,000 active; AID 629, 2007; Estrogen receptor (Homo sapiens), P03372; TR-FRET ER-alpha LBD / SRC-1 peptide; inhibition, % at 25.6 µM; in the data active means inhibition above about 50%;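 further: 0% = receptor plus peptide control and 100% = peptide only without receptor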
MRP-1 activ: H69AR viability gain despite doxorubicin, primary screen, MRP-1 activator project, H69AR cells, CellTiter-Glo; viability increase, % at 10 µM; viability rescue; 0.61% of 140,000 active; AID 799, 2007;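 active means viability gain under doxorubicin at or above a set limit, the compound median plus 3 SD, cut at about 4.7% in these data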;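 further: MRP-1 overexpressing cells given doxorubicin 25 µM after compound pretreatment; 18-22 h compound pretreatment then 72 h with doxorubicin before readout; 0% = doxorubicin-only wells and 100% = vehicle-treated cells without doxorubicin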
An asterisk follows results filed as active; nt = no result given; [ ] = remark or other dose. In the library only some 2.8% were active in any assay of this set; here they are far more common.

SMILES | ERb coact inh | MRP reversal | ERa SRC1 pot | Smad3 FoxH1 inh | ERa SRC1 inh | MRP-1 activ
COc1ccc(CSC2=NCCN2)cc1Cl | 16 | 5 | 106 | -1 | -3 | 9.7*
COc1cc2c(=O)n(Cc3ccco3)c(=O)n(CC(=O)c3cccc(Br)c3)c2cc1OC | 16 | 0 | 283*[fluorescence artefact?] | -18 | 25 | -1
CN(C)CCCSc1nc2ccccc2[nH]1 | nt | nt | nt | 12 | nt | nt
COc1ccccc1OCC(=O)Nc1nc(-c2ccc(S(=O)(=O)N3CCOCC3)cc2)cs1 | 15 | 4 | 217*[fluorescence artefact?] | -13 | 27 | 0
c1cncc(-c2nc(Oc3ccc(-c4nnco4)cc3)c3c4c(sc3n2)CCCC4)c1 | 5 | 4 | 258*[fluorescence artefact?] | -5 | 18 | nt
Cc1c(C)n(C)c2ccc(C(=O)NCc3cccs3)cc12 | 10 | 25 | 129 | 8 | 2 | 5.5*
Cc1cc(N/N=C/c2ccccc2Cl)nc(NCc2ccccc2)n1 | nt | nt | nt | nt | nt | 7.1*
COc1ccc(-c2nc(C(N)=O)c3[nH]c(=O)n(-c4cccc(Cl)c4)c3n2)cc1OC | 48 | 0 | 96 | 12 | 84* | -5
CCOc1ccccc1C(=O)Nc1cccc(-c2nnc(-c3ccccc3)o2)c1 | 25 | -1 | 317*[fluorescence artefact?] | -13 | 39 | -2
CCCCc1cc2c(c(NC(C)=O)n1)c(=O)oc1ccccc12 | 16 | 5 | 270*[fluorescence artefact?] | -5 | 28 | -3
O=[N+]([O-])c1ccc(O)c(/C=N/n2cnc3ccccc32)c1 | nt | nt | nt | nt | nt | 5.2*
O=C(O)c1ccc2c(c1)[C@@H]1C=CC[C@@H]1[C@H](c1ccccn1)N2 | 86* | 4 | 21 | 32 | 68* | nt
CCc1ccc(Cn2nnc(C(=O)NCc3ccccc3OC)c2N)cc1 | 6 | 10 | 206* | 2 | 9 | -1
CC(=O)c1cccc(NC(=O)Cc2coc3cc4c(cc23)CCC4)c1 | nt | nt | nt | nt | nt | -3
C=CCNC(=O)C1CC(=O)N(c2ccc(Br)cc2)C1 (stereo not given) | 95*[fluorescence artefact?] | 12 | 100 | 9 | -4 | -1
O=C(Cc1ccccc1)Nc1ccc2oc(-c3ccncc3)nc2c1 | 47 | 9 | 299*[fluorescence artefact?] | 10 | 51*[fluorescence artefact?] | 0
COc1ccc(Cl)cc1C(=O)Nc1ccc2c(c1)OCO2 | 10 | -6 | 91 | -8 | 3 | 15*
C[C@@](N)(Cc1c[nH]c2ccccc12)C(=O)O | nt | nt | nt | 2 | nt | nt
COc1cc(OC)c(-c2nn3c(-c4ccco4)nnc3s2)cc1OC | 7 | -10 | 71 | 12 | 25 | -5
Cc1cc(C)n(-c2ncnc3sc4c(c23)CCCC4)n1 | 5 | -19 | 103 | 13 | -3 | -2
CCN(CC)CCN(Cc1cc2cc(C)ccc2[nH]c1=O)C(=S)NCc1ccco1 | nt | nt | nt | nt | nt | -4
NNS(=O)(=O)c1cc(C(=O)O)cc(C(=O)O)c1 | nt | nt | nt | -4 | nt | nt
CCNc1ccc(C(=O)OCC(=O)NCc2ccc(C)cc2)cc1[N+](=O)[O-] | nt | nt | nt | nt | nt | 0
Nc1nc(N)c(CCCCc2ccccc2)c(N)n1 | nt | nt | nt | -11 | nt | nt
O=C1c2ccccc2C(=O)N1Cc1nc2ccccc2c(=O)n1CCCn1ccnc1 | 8 | 3 | 102 | -10 | 1 | -1
SMILES | ERb coact inh | MRP reversal | ERa SRC1 pot | Smad3 FoxH1 inh | ERa SRC1 inh | MRP-1 activ
Clc1ccc(SCc2cn3ccsc3n2)cc1 | -24 | 7 | 366*[fluorescence artefact?] | -14 | -19 | -1
Cc1noc(C)c1COC(=O)CCCc1nc2ccccc2s1 | 1 | 23 | 128 | -11 | 3 | -1
CCn1c(NC(=O)Nc2cccc(C)c2C)cc2sccc21 | nt | nt | nt | nt | nt | -4
C=CCn1c(SCC(=O)N2CCc3ccccc3C2)nnc1-c1ccncc1 | nt | nt | nt | nt | nt | -2
O=C(CN1C(=O)/C(=C\C=C\c2ccccc2)SC1=S)Nc1ccc(F)cc1 | nt | nt | nt | nt | nt | -1
FC(F)(F)c1cc(-c2ccc(Cl)cc2)nc2ncnn12 | -3 | -14 | 108 | -9 | 9 | -2
O=C(Nc1ccc2oc(-c3cccc(F)c3)nc2c1)c1ccccc1F | 7 | 3 | 223*[fluorescence artefact?] | -28 | 11 | -3
CCC(C)n1cnc2c(c1=O)c1nc3ccccc3nc1n2-c1ccc2c(c1)OCCO2 (stereo not given) | 10 | -7 | 246* | 32 | 30 | 0
Cc1cc(C)n2ncc(C(=O)NCc3cccnc3)c2n1 | 0 | 14 | 100 | 7 | -5 | -1
CC(c1cccnc1)N(CCN(C)C)C(=O)Nc1ccc(Cl)cc1 (stereo not given) | 3 | 14 | 98 | 2 | 1 | 1
O=c1c2c3nc4ccccc4nc3n(-c3cccc(F)c3)c2ncn1Cc1ccc2c(c1)OCO2 | 61*[fluorescence artefact?] | 1 | 76 | 2 | 82*[fluorescence artefact?] | nt
FC(F)(F)c1cccnc1N1CCN(c2ncnc3nc[nH]c23)CC1 | -13 | 16 | 74 | -7 | 56*[fluorescence artefact?] | -1
COC(=O)c1cc(-c2ccccc2)sc1NC(=O)CN1C(=O)c2ccccc2C1=O | nt | nt | nt | nt | nt | 0
O=c1cc(CSc2nnc(-c3cccs3)n2Cc2ccccc2)nc2sc3ccccc3n12 | 65* | 17 | 96 | 8 | 75*[fluorescence artefact?] | -2
CCOc1cccc(-c2nnc3sc(-c4cccs4)nn23)c1 | 14 | -22 | 193 | -40 | 13 | -1
CCOC(=O)c1sc2nc(CSc3nc4ccccc4n3CC)[nH]c(=O)c2c1C | 38 | -19 | 75 | -1 | 54*[fluorescence artefact?] | 1
COc1ccc2c(Cl)c(-c3nnc(SCC(N)=O)n3C)sc2c1 | 0 | 3 | 105 | 8 | 0 | -1
Cc1cc2ccccc2n1CCNC(=O)c1ccccc1 | 14 | 5 | 122 | 4 | 27 | 2
COc1ccc(NC(=O)Cn2nnc(-c3ccccc3NC(=O)C3CC3)n2)cc1 | 4 | 2 | 106 | 6 | 5 | 0
Cc1nc2sccn2c(=O)c1Br | nt | nt | nt | nt | nt | -1
CN1CCN(CC(=O)N2c3ccccc3Sc3cc4ccccc4cc32)CC1 | nt | nt | nt | 13 | nt | nt
Cc1ccc(S(=O)(=O)c2cc3c(=O)n4cccc(C)c4nc3n(Cc3ccco3)c2=N)cc1C | 37 | nt | 76 | 2 | 49 | nt
Clc1ccccc1N1CCN(c2ncnc3nc[nH]c23)CC1 | 0 | 15 | 99 | -11 | 6 | -1
O=C(CN1C(=O)c2ccccc2C1=O)N1CCN(c2nnc(-c3ccccc3)c3ccccc23)CC1 | 4 | -10 | 220* | -62 | 2 | 0
